Test [1] can be described thus: Quantitative High-Throughput drug screen in 47 multiple myeloma cell lines against the NCATS MIPE library collection: MM1S_ATCC cell viability assay (AID 1918980).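 For viability (% of control): 100% = wells with DMSO only and 0% = wells with media only.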 Note: nearly all actives have a fitted effect of over 45% in size. The essentials:
(§1)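 Cells were exposed to library compounds for 48 hours, after which ATP was measured by CellTiter-Glo. Signal was taken as median relative luminescence units.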

Test [2] in a line: Quantitative High-Throughput drug screen in 47 multiple myeloma cell lines against the NCATS MIPE library collection: LP1_DSMZ cell viability assay (AID 1918982). Note: nearly all actives have a fitted effect of over 35% in size. The essentials:
as §1

A short description of test [3]: Quantitative High-Throughput drug screen in 47 multiple myeloma cell lines against the NCATS MIPE library collection: L363_DSMZ cell viability assay (AID 1918984). Note: nearly all actives have a fitted effect of over 40% in size. Put shortly: as §1
Test [4] can be described thus: Quantitative High-Throughput drug screen in 47 multiple myeloma cell lines against the NCATS MIPE library collection: OCIMY5_PLB cell viability assay (AID 1918988). Note: nearly all actives have a fitted effect of over 65% in size. Put shortly:
as §1

Test [5] is described as follows: Quantitative High-Throughput drug screen in 47 multiple myeloma cell lines against the NCATS MIPE library collection: OPM1_PLB cell viability assay (AID 1918989).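 For viability (% of control): 100% = DMSO-only wells and 0% = media-only wells.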 Note: nearly all actives have a fitted effect of over 40% in size. Put shortly: as §1
A short description of test [6]: Quantitative High-Throughput drug screen in 47 multiple myeloma cell lines against the NCATS MIPE library collection: KMS28PE_JCRB cell viability assay (AID 1918983). Note: nearly all actives have a fitted effect of over 35% in size. The essentials:
as §1

Test [7] can be described thus: Quantitative High-Throughput drug screen in 47 multiple myeloma cell lines against the NCATS MIPE library collection: KMS34_JCRB cell viability assay (AID 1918985).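 For viability, percent of control: 100% = DMSO-only wells and 0% = media-only wells.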 Note: nearly all actives have a fitted effect of over 40% in size. The essentials:
as §1

Test [8] is described as follows: Quantitative High-Throughput drug screen in 47 multiple myeloma cell lines against the NCATS MIPE library collection: SKMM1_PLB cell viability assay (AID 1919863). Note: nearly all actives have a fitted effect of over 35% in size. The note with it: SKMM1 myeloma viability, CellTiter-Glo ATP, 48 h; viability: stronger effect = lower value. Put shortly:
as §1
In general terms: Cellular ATP, detected with luciferase, serves as a proxy for viable cell number.

The nature of test [9]: Quantitative High-Throughput drug screen in 47 multiple myeloma cell lines against the NCATS MIPE library collection: OCIMY7_PLB cell viability assay (AID 1918987). Note: nearly all actives have a fitted effect of over 65% in size. Conditions: OCI-MY7 myeloma viability, CellTiter-Glo ATP, 48 h; viability (% of DMSO): at 45.8 µM (top of the series). The essentials: as §1

Results filed as inconclusive are left out. Unmarked numbers belong to inactive results. Activity calls are given as the source filed them. Calls come from the whole dose curve; as a rule, active = well fitted cell-killing curve with a large enough effect; inconclusive = small, poorly fitted or top-dose-only effect, or effect the other way; inactive = no such curve, though single readings can be large or run the other way.
Potency is the fitted concentration of half-maximal effect.

`NC1=N[C@H]2[C@H](CS[C@H]2CCCCC(=O)O)N1`: the Potency entry in test [1], in test [2], in test [3], in test [4] and in [5] was “inactive” throughout.

Consider `CC(=CC(=O)Nc1ccccc1C(=O)O)c1ccc2ccccc2c1`, for which the Potency in test [1] is 8.33 µM (active). The Potency result in [6] is “inactive”.

As for `CN(C)CC[C@H](c1ccc(Cl)cc1)c1ccccn1`, the Potency in [1] was 16.6 µM (active). Moreover, the Potency result in test [2] and in test [7] was “inactive” in each case.

With `FC(F)(F)c1ccc(Nc2nc3ccc(Oc4ccnc(-c5ncc(C(F)(F)F)[nH]5)c4)cc3[nH]2)cc1`, the Potency is 20.9 µM (active) in test [1], 18.7 µM (active) in test [3], 16.6 µM (active) in [4] and 20.9 µM (active) in test [5].

Turning to `CCCCCCCCCCCC(CC1OC(=O)C1CCCCCC)OC(=O)C(CC(C)C)NC=O` (centres undefined), the Potency entry in test [1], in test [3], in test [7] and in test [5] was “inactive” in each case. In addition, the Potency in test [6] is 26.4 µM (active); in [4], 18.7 µM (active); in [8] it was 16.6 µM (active).

As for `N#CC(=Cc1ccc(O)c(O)c1)C(=O)NCc1ccccc1`, the Potency is 26.4 µM (active) in [1]; 3.32 µM (active) in test [3]; 5.9 µM (active) in [9]; 20.9 µM (active) in test [4]; 9.35 µM (active) in test [5]. The Potency result in test [6] is “inactive”.

With `COc1ccc(C(C)=O)c(O)c1`, in test [1], the Potency was 4.69 µM (active). Besides, the Potency result in test [2], in test [6], in test [7], in test [4] and in test [5] was “inactive” throughout. Besides, the viability (commonly a read-out of living cells in per cent, often relative to untreated cells) in [8] is 112%.

Turning to `CCNC(=O)c1cc2c(-c3cc(OCCN4CCCC4)c(Cl)cc3Cl)nc(N)nc2s1`, the Potency in test [1] was 1.66 µM (active); in test [6] it was 1.87 µM (active); in test [3], 0.418 µM (active); in test [7] it was 1.32 µM (active); in test [9] it was 0.372 µM (active); in [4], 0.743 µM (active). Further, the Potency was 0.833 µM (active) in test [5] and 2.35 µM (active) in test [8].

As to `CC(=O)N1CCN(c2ccc(OCc3nn(C)c(C)c3-c3cccc4c(CCCOc5cccc6ccccc56)c(C(=O)O)n(Cc5cccnc5)c34)cc2)CC1`, the Potency is 0.0372 µM (active) in test [1]; 16.6 µM (active) in [6]; 1.18 µM (active) in test [3]; 18.7 µM (active) in test [7]; 0.001 µM (active) in test [9]; 20.9 µM (active) in test [8].

Take `CC[C@H]1OC(=O)[C@H](C)[C@@H](O[C@H]2C[C@@](C)(OC)[C@@H](O)[C@H](C)O2)[C@H](C)[C@@H](O[C@@H]2O[C@@H](C)C[C@H](N(C)C)[C@@H]2O)[C@](C)(O)C[C@@H](C)C(=O)[C@H](C)[C@@H](O)[C@]1(C)O`: the Potency result in test [1], in [2], in test [3], in test [4] and in test [5] was “inactive” in each case.

Regarding `COc1cc2c(cc1O)CCC1C2CC[C@@]2(C)C1CC[C@@H]2O` (some centres undefined), the figures for the Potency in [1], in [7] and in test [8] were 4.69 µM (active), 2.09 µM (active) and 0.833 µM (active), respectively.

Take `CC(C)(C)[C@H](NC(=O)c1ccc(N)c(Cl)c1)C(=O)N1CCC[C@@H]1C(=O)N[C@H](C#N)CC(=O)O`: the viability (% of control) in test [1] is 120% [at 3.51 µM]; in test [3] it was 111% [at 3.51 µM]; in test [5], 141% [at 3.51 µM]. Further, in [6], the viability, % of DMSO control is 131% [at 3.51 µM]. For the same compound, the viability, percent of control in [7] is 103% [at 3.51 µM]. In addition, the viability in test [8] was 125%.

Take `CC(C=CC1=C(C)CCCC1(C)C)=CC=CC(C)=CC(=O)Nc1ccc(O)cc1`: the Potency in [1] was 48.1 µM (active); in test [2] it was 17.1 µM (active); in [6], 21.5 µM (active); in [7] it was 17.1 µM (active); in [9] it was 4.29 µM (active); in test [5] it was 3.4 µM (active). Further, the Potency in [8] is 19.1 µM (active).

Turning to `OC[C@H]1OC(O)C[C@@H](O)[C@H]1O` (some centres undefined), the Potency result in test [1], in test [2], in [6] and in [3] was “inactive” throughout. For the same compound, the viability in [8] is 120%.

On to `c1ccc2c(Oc3nc(Nc4ccc(N5CCOCC5)cc4)c4ncn(C5CCCCC5)c4n3)cccc2c1`, for which the Potency entry in test [1], in [6] and in [5] was “inactive” in each case. Besides, the Potency in test [4] is 18.7 µM (active).

Take `C[C@]12CC[C@@H]3c4ccc(O)cc4CC[C@H]3[C@H]1CC[C@H]2O`: the Potency in test [1] was 8.33 µM (active); in test [6] it was 29.6 µM (active); in test [9], 5.9 µM (active); in [5] it was 16.6 µM (active).

As for `NS(=O)(=O)OC[C@@H]1C[C@@H](n2ccc3c(N[C@H]4CCc5ccccc54)ncnc32)C[C@H]1O`, the Potency in test [1] is 2.64 µM (active); in [2], 0.662 µM (active); in test [6], 0.935 µM (active); in test [9], 0.743 µM (active); in test [4], 16.6 µM (active); in test [5] it was 16.6 µM (active). For the same compound, the Potency in test [8] was 1.05 µM (active).

Regarding `Cc1ccc(-n2[nH]c(C)c(N=Nc3cccc(-c4cccc(C(=O)O)c4)c3O)c2=O)cc1C`, the Potency in test [1] was 18.7 µM (active); in test [2], 16.6 µM (active); in test [4], 26.4 µM (active). The Potency result in [3] was “inactive”.

In the case of `N#Cc1cc(NC(=O)Nc2nnc(-c3ccncc3)s2)ccc1-c1cn[nH]c1`, the Potency was 5.26 µM (active) in [1], 16.6 µM (active) in test [6] and 14.8 µM (active) in test [4]. In addition, the Potency result in test [2] and in test [5] was “inactive” each time.

Consider `COc1cc2ncnc(Nc3cccc(Br)c3)c2cc1OC`, for which the Potency was 0.0148 µM (active) in test [1], 2.96 µM (active) in [6], 0.0372 µM (active) in test [9] and 0.0118 µM (active) in test [4].

As to `CC(C)c1cc(C(C)C)c(CC(=O)NS(=O)(=O)Oc2c(C(C)C)cccc2C(C)C)c(C(C)C)c1`, in [1], the Potency entry is “inactive”. The Potency in test [2] is 20.9 µM (active); in [6], 23.5 µM (active); in test [7] it was 18.7 µM (active); in [5], 9.35 µM (active); in test [8], 26.4 µM (active).

With `COc1cc(C(=O)NC2CCN(C)CC2)ccc1Nc1ncc2c(n1)N(C1CCCC1)CCC(=O)N2C(C)C`, the Potency in test [1] is 1.05 µM (active); in test [3] it was 16.6 µM (active); in test [9] it was 14.8 µM (active); in test [4], 18.7 µM (active); in test [5], 20.9 µM (active).

Consider `Cc1ccc(O)c(C(CCN(C(C)C)C(C)C)c2ccccc2)c1` (centres undefined), for which the Potency entry in test [1], in test [6], in test [3], in [9], in test [4] and in [5] was “inactive” throughout.

The values above are taken from PubChem BioAssay (NCATS).
